Experimental data: PubChem BioAssay AID504334 (NMMLSC, 2011)
A number with no mark means an inactive call.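 Rule for the calls: active = response relative to DMSO over 150%; inconclusive = yeast strain with under 70 recorded events; inactive = the rest.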

Assay: yeast AGP1-GFP fluorescence change, single-dose confirmation – cell-based, flow cytometry, S. cerevisiae, cherry pick set 3 (AID 504334);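 note: median GFP fluorescence per well by flow cytometry over the all cells gate; ratio of sample to mean DMSO control signal so DMSO = 100% not 0%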
Settings: S. cerevisiae AGP1-GFP strain, 3 h, at 10 µM, stronger effect = higher value

Row | SMILES | percent response vs DMSO [%]
1 | CN(C)C(=O)Oc1ccnc2cc(Cl)ccc12 | 104
2 | C/C(O)=C(\C#N)C(=O)Nc1cc(Br)ccc1Br | 100
3 | CCN1CCN(c2ncnc3ccc(Br)cc23)CC1 | 99.8
4 | Cc1ccc2c(c1N)C(=O)c1ccccc1C2=O | 105
5 | CN1CCN(c2ncnc3ccc(Br)cc23)CC1 | 103
6 | CN(C)C(=O)Oc1ccc(Cl)c2cccnc12 | 93.4
